Data as given in PubChem BioAssay (NCATS).
Results filed as inconclusive are left out. Unmarked numbers belong to inactive results. Calls of active or inactive are those of the source. The call rests on the fitted dose curve; in most records, active means well fitted inhibition curve with a large enough effect; inconclusive means small, poorly fitted or top-dose-only effect; inactive means flat fitted curve, though single readings scatter.

Assays:
Experiment in all cases: Cytotoxic Profiling of Annotated Libraries Using Quantitative High-Throughput Screening (AID 1296008); further: nearly all actives have a fitted effect of over 60% in size
Settings in all cases: Five cell lines viability, CellTiter-Glo ATP luminescence, 48-72 h; max response: active compounds read low
[1] = tested on: HEK293
Summary of the method: (§1)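 Cytotoxicity was measured as CellTiter-Glo ATP luminescence, read after 10 min at room temperature. Compound treatment of the cells lasted 48 or 72 hr at 37 degrees Celsius in a qHTS format.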

[2] = tested on: KB-3-1
Summary of the method: as §1

[3] = tested on: NIH3T3
Summary of the method: as §1
On the % scale 0 is the no-effect control and ±100 the full control effect; potency means the concentration at half of the fitted maximal effect.

## CC1(C)CC(NC(=O)C(=O)Nc2ccc(Br)cc2)CC(C)(C)N1
[1]
  Potency: 4.11 µM (active)
[2]
  Potency: 4.61 µM (active)

## COc1cc(Nc2nc3ccccc3nc2NS(=O)(=O)c2ccc(NC(=O)c3ccc(OC)c(C)c3)cc2)cc(OC)c1
[1]
  max response: 1.81%
[2]
  outcome: inactive
[3]
  outcome: inactive

## C[C@@H]1O[C@@H](O[C@H]2[C@H](OC(=O)[C@]34CCC(C)(C)C[C@H]3C3=CCC5[C@@]6(C)C[C@H](O)[C@H](O[C@@H]7O[C@H](CO)[C@@H](O)[C@H](O)[C@H]7O)[C@@](C)(CO)C6[C@H](O)C[C@@]5(C)[C@]3(C)C[C@H]4O)OC[C@H](O)[C@@H]2O)[C@H](O)[C@H](O)[C@H]1O[C@@H]1OC[C@@H](O)[C@H](O[C@H]2OC[C@](O)(CO)[C@H]2O)[C@H]1O (some centres undefined)
[1]
  max response: 3.89%
[2]
  max response: 3.95%
[3]
  outcome: inactive

## C=C1CC23CC1CCC2C12OC(=O)C(C)(CCC1O)C2C3C(=O)O (centres undefined)
[1]
  max response: 2.62%
[2]
  outcome: inactive
[3]
  max response: 3.76%

## Cc1c[nH]c2nccc(Oc3c(F)cc(Nc4cc(Cl)nc(N)n4)cc3F)c12
[1]
  Potency: 5.8 µM (active)
[2]
  Potency: 1.46 µM (active)
[3]
  Potency: 10.3 µM (active)

## COc1c(Nc2ncc(Cl)c(N[C@H]3[C@@H](C(N)=O)[C@@H]4C=C[C@H]3C4)n2)ccc2c1CC[C@@H](N1CCOCC1)CC2
[1]
  Potency: 3.66 µM (active)
[2]
  Potency: 18.4 µM (active)

## COC1CC(O[C@H]2CC[C@@]3(C)C(=CC[C@]4(O)C3[C@H](OC(C)=O)[C@@H](OC(=O)c3ccccc3)[C@]3(C)[C@@H](C(C)=O)CC[C@@]34O)C2)OC(C)C1OC1CC(OC)C(OC2CC(OC)C(OC3OC(C)C(OC4OC(CO)C(O)C(O)C4O)C(OC)C3O)C(C)O2)C(C)O1 (some centres undefined)
[1]
  max response: 1.75%
[2]
  max response: 0.0608%
[3]
  max response: -0.853%
